# Screening results (PubChem BioAssay)
# PTHR1 ag: activates the human parathyroid hormone receptor PTHR1; Potency, µM (doses to about 115 µM), for inactives: at the top dose activation, usual class: activators; hit rate 0.075% among 410,000; HEK293 GP2 PTHR1 cells, GloSensor cAMP luminescence, 1 h; also: nearly all actives have a fitted effect of over 55% in size
#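 HEK-293-derived GP2 cells expressing PTHR1 and a GloSensor cAMP reporter, 3,000/well, plated overnight, given luciferin plus IBMX (each 0.5 mM as added) for 1 h at 37 °C, then compound for 1 h at 37 °C. Luminescence was read after 15 min at room temperature.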
# GLP-1R inv ag: inverse agonists of human GLP-1 receptor. hit rate 1.6% among 410,000. HEK293 GLP-1R CRE-luciferase, luminescence, 24 h; GLP-1R form is constitutively active. Potency, µM (titrated, usually from 38.3 µM), for inactives: top-dose activity change, negative = inhibition, usual class: inhibitors. AID 624417; also: % is scaled to controls: 0 for no effect and ±100 for the full control effect; nearly all actives have a fitted effect of over 55% in size
# Target sequence (P43220 whole entry, looked up): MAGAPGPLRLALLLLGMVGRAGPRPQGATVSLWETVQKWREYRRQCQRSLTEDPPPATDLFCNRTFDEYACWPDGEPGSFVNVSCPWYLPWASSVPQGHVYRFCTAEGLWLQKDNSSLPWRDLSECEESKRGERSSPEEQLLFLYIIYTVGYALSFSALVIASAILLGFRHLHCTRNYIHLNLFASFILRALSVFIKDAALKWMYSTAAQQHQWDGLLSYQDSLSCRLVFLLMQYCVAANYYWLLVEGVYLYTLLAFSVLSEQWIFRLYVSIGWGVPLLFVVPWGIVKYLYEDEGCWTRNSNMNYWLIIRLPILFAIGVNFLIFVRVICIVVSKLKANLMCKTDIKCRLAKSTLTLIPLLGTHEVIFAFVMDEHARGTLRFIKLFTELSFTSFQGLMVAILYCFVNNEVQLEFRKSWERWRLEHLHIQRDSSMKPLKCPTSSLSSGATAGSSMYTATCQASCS
#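 GLP-1R inverse agonism mode: basal reporter luminescence in engineered HEK293 cells measured after one day of compound exposure at 37 deg C, with a 12 min room-temperature detection step.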
# RGS4 inh: blocks human RGS4-accelerated GTP hydrolysis; P49798; AID 504845; Transcreener GDP fluorescence polarization, RGS4-accelerated GTP hydrolysis; hit rate 0.039% among 390,000; Potency, µM (titrated, usually from 114 µM), for inactives: top-dose activity change, negative = inhibition, usual class: inhibitors; also: % is scaled to controls: 0 for no effect and ±100 for the full control effect; nearly all actives have a fitted effect of over 75% in size
# Target sequence (P49798 whole entry, looked up): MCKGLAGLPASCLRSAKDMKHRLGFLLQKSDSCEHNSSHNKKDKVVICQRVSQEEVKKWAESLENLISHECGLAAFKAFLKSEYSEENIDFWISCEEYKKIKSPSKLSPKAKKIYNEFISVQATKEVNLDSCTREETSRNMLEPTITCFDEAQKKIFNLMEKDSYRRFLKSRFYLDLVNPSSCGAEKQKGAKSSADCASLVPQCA
#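 MLSMR compounds (23 nl, pin-transferred) preincubated 10 min at room temperature with a 500nM (2x) first reagent, then RGS4 at 900nM (2x) plus Transcreener GDP mix added; fluorescence polarization (620/688 nm) read before and after 90 min at 30 °C.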
# GLP1R cytotox: cytotoxicity in counter-screen for GLP-1R inverse agonists. hit rate 0.13% among 410,000. HEK293 cAMP-luciferase reporter cells, luminescence, 24 h. AID 624418. Potency, µM (highest dose often 38.3 µM), for inactives: at the top dose activity change, negative = inhibition, usual class: inhibitors;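 also: loss of luciferase light is scored as toxicity; % is scaled to controls: 0 for no effect and ±100 for the full control effect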
#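 Luminescence readout: signal drop marks cytotoxicity. Plated cells grew 12 h at 37 °C, 5% CO2, received 23 nL compound for 24 h, then got luciferase reagent, read after 12 min at RT.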
# GLP1R ag: agonists of human GLP-1 receptor; HEK293 GLP-1R CRE-luciferase, luminescence, 4-6 h; cells express a hypersensitive GLP-1R form; Potency, µM (top dose mostly 45.6 µM), inactives show at the top dose activation, actives largely listed as activators; hit rate 0.007% among 380,000; also: % of control where 0% means no effect
# Active calls of the source: *; i = inactive; ? = inconclusive; · = no result given; [ ] = remark or other dose. The list is not random: actives were taken first. Their share in the collection is about 1.7%. Calls follow the shape of the dose curve; as a rule, active = well fitted curve in the direction sought with a large enough effect; inconclusive = small, poorly fitted or top-dose-only effect, or another doubt; inactive = no such curve, though single readings can be large; an effect the other way counts as inactive or inconclusive. Potency is read from the fitted curve at half-maximal effect.
SMILES,PTHR1 ag,GLP-1R inv ag,RGS4 inh,GLP1R cytotox,GLP1R ag
CCOc1ncccc1C(=O)OCc1ccc(Cl)cc1,-25%,22%,33%,0%,8%
O=C(Cn1cc(/C=C\[N+](=O)[O-])c2ccccc21)Nc1ccccc1,-28%,7.1µM*,5%,?,-4%
Cc1ccc(CSCc2nnc(SCC(=O)N3CCN(c4ccccc4)CC3)n2C)cc1,-45%[57.5 µM],7.9µM*,-14%,16%,0%
CNC(=O)N(O)C1N(NC(=O)Nc2ccccc2)C(=S)SC1(C)C (stereo not given),-8%,-15%,8%,-4%,12%
O=C(CCCOc1ccc(Cl)cc1Cl)N/N=C/c1ccccc1O,i,4.5µM*,5%,?,-4%
CCN(CC)C(=O)c1sc2c(c1C)c(=O)n(-c1ccc(C)c(C)c1)c(=O)n2Cc1cccc(Cl)c1,9%,5µM*,4%,0%,·
COC(=O)c1c(-c2cccs2)csc1NC(=O)c1ccc(Br)cc1,i,13%,?,-10%,·
O=C(Oc1cccc2cccnc12)c1cccc(N2C(=O)C3C4CCC(C4)C3C2=O)c1 (stereo not given),5%,2.8µM*,22%,2.5µM*,1%
CCOC(=O)N1N=C(c2ccc(OC)cc2)CC1(O)C(F)(F)F (stereo not given),-37%,?,10%,6%,18%
O=C1C(Cc2ccccc2)Nc2ncnc(N3CCc4ccccc4C3)c2N1Cc1ccc(Cl)cc1 (stereo not given),i,?,-18%,-9%,-1%
O=C(NC(=S)NN1CCOCC1)c1cc(Br)ccc1Cl,-6%,?,-25%,?,-4%
Oc1ccc(NCc2ccccc2OCc2ccccc2F)cc1,-36%,9%,?,?,11µM*
O=C(Cn1cc(S(=O)(=O)c2ccc(Cl)cc2)c(=O)c2ccccc21)Nc1ccc2c(c1)OCO2,-23%,-22%,10%,-5%,-1%
Fc1ccc(Cc2cn3cc(-c4ccccc4)nc3s2)cc1,-39%,5.6µM*,31%,-7%,-5%
O=C(/C=C/NNC(=O)c1ccc(Br)cc1)c1ccccc1,-13%[57.5 µM],?,-24%,?,-9%
Cc1cc(NC(=O)CCCSc2nc(-c3ccco3)cc(C(F)(F)F)n2)n(-c2ccccc2)n1,-18%[57.5 µM],8.9µM*,-3%,-18%,2%
CCC(C)Sc1cccc(-c2nc3ccc(C)cn3c2NCc2ccccc2)c1 (stereo not given),-64%,?,22%,-16%,0%
Cc1ccc(-c2c(C(=O)N/N=C/c3ccc4c(c3)OCO4)nnn2-c2nonc2N)cc1,-8%,10µM*,6%,?,4%
CCN1CCN(c2cc(C)c3cc(NC(=S)NCCN(C)C)ccc3n2)CC1,i,3.5µM*,-52%,?,-3%
CC1Cc2ccccc2N1C(=S)NC(=O)c1ccc(Cl)cc1Cl (stereo not given),-17%,10µM*,-25%,?,-15%
CC(C)c1ccccc1NC(=O)COC(=O)c1c2c(nc3ccccc13)CCN(Cc1ccccc1)C2,i,10µM*,-13%,5%,0%
OCC1(Cc2cccc(Cl)c2)CCCN(Cc2ccc(F)c(F)c2)C1 (stereo not given),-24%,10µM*,-2%,6%,1%
CC(=O)c1ccc(S(=O)(=O)N(C)CC(=O)Nc2cc(C)on2)cc1,-14%,23%,-21%,13%,-17%
CCN(CC)S(=O)(=O)c1ccc2oc(SCC(=O)NC3CC3)nc2c1,-13%,1%,?,18%,-7%
CCC1CCCCN1S(=O)(=O)c1ccc(NC(=O)c2cccnc2)cc1 (stereo not given),i,?,-34%,8%,-1%
SMILES,PTHR1 ag,GLP-1R inv ag,RGS4 inh,GLP1R cytotox,GLP1R ag
COc1ccc(-c2ccc3[nH]c4c(c3c2)CCN2C[C@@H]([C@H](C)O)[C@@H](N(C)C(=O)Nc3cc(Cl)cc(Cl)c3)C[C@@H]42)cc1,-2%,?,·,8%,-5%
CCCCCNC(=O)C(CCc1ccccc1)n1c(=O)c(-c2cc3ccccc3[nH]2)nc2ccccc21 (stereo not given),i,3.5µM*,·,388%,·
CC1=CC(C)(C)Nc2ccc(Cc3ccc4c(c3)C(C)=CC(C)(C)N4)cc21,-34%,2.8µM*,-25%,-15%,-1%
N/C(=N\OC(=O)c1cccc(Br)c1)c1ccccn1,-29%,6.3µM*,-5%,-12%,0%
CC(C)c1ccc(C2c3c(-c4ccccc4O)n[nH]c3C(=O)N2Cc2ccncc2)cc1 (stereo not given),-20%,?,-11%,?,·
COc1ccccc1C(=O)N(CCC1CCCN1C)c1nc2ccccc2s1 (stereo not given),-28%,3.5µM*,-9%,-17%,-4%
CCOC(=O)[C@H]1[C@H]2COc3cc(OC)ccc3[C@@H]2N2C(=O)CN(Cc3ccc(C)cc3)C(=O)[C@@]12C,-31%,-3%,-2%,-19%,-3%
COc1cccc(NC(=O)CN(C)C(=O)c2cc(-c3ccccc3)nc3ccccc23)c1,i,?,1%,?,-10%
O=C1C=C(c2cc3ccccc3s2)CCC1,-77%,2.5µM*,-16%,-30%,-8%
NC(=O)c1cc(S(=O)(=O)NCC2CCC(C(=O)Nc3ccc(Cl)cc3)CC2)cs1 (stereo not given),-8%,-19%,4%,-9%,·
Cc1c(NC(=O)c2cccc(NC(=O)Cc3ccccc3Cl)c2)c(=O)n(-c2ccccc2)n1C,i,1%,·,-16%,4%
CCOc1ccc(NC(=O)c2cccc(S(=O)(=O)NCc3cccnc3)c2)cc1,i,-1%,·,0%,-6%
CCc1cccc(NC(=O)c2ccc3c(c2)c(C)c(C)n3Cc2ccc(F)cc2)c1,i,10µM*,-16%,-19%,·
Cc1ccc(S(=O)(=O)CC(=O)Nc2nc3c(C)cc(C)cc3s2)cc1,-5%,2%,-29%,-6%,·
CC1C(=O)C(C)C(c2cc(Br)ccc2O)NC1c1cc(Br)ccc1O (stereo not given),-3%,5µM*,-4%[56.9 µM],?,7%
CC(C)OC(=O)c1cccc(C(=O)Nc2cccc(NC(=O)c3cccc(C(=O)OC(C)C)n3)n2)n1,-24%,8%,-22%,-12%,0%
C[C@H](O)[C@@H]1CN2CCc3c([nH]c4ccc(-c5ccc6c(c5)OCO6)cc34)[C@@H]2C[C@@H]1N(C)C(=O)Nc1ccc(F)cc1,-7%,4µM*,·,?,-8%
CN(C)c1ccc(C(CNC(=O)COc2ccc(Cl)cc2)N2CCOCC2)cc1 (stereo not given),i,13%,0%,1%,·
Cc1ccc(-n2cc(-c3ccccc3)c3c(N4CCCCC4)ncnc32)cc1,?,-1%,-14%,-4%,·
COc1cc(C(=O)NCC(c2cccs2)N2CCOCC2)cc(Br)c1OCc1ccccc1 (stereo not given),i,6.3µM*,0%,-20%,7%
COc1ccc(N2C(=O)C(CN3CCCCC3)C2c2ccccc2)cc1 (stereo not given),0%,?,0%,-5%,14%
COc1ccc(/C=C/c2ccc3cccc(O)c3n2)c(OC)c1OC,-26%,2.5µM*,12%,-21%,-4%
